Reference: PubChem BioAssay (EPA / NIEHS)
Results filed as inconclusive are left out. The source made the active and inactive calls. The calls were made as follows: active = hit-call score of the fitted dose curve at least 0.9, where 1 is the maximum; inconclusive = response in the unintended direction; inactive = score below 0.9.

Legend:
[1] = TOX21_p53_BLA_p2_viability: Viability Assessment in the Tox21 HCT-116 p53 Agonism Beta-lactamase Assay, Phase 2 (AID 2283591);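 also: actives lower the ATP signal meaning cytotoxicity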
Procedure, shortened: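 HCT-116 p53-bla cells (4000/well) rested 5 h at 37C, then received compounds in DMSO (217-fold dilution) for 16 h at 37C, 5% CO2. After the CCF4 read, CellTiter-Glo was added; ATP luminescence was read after 30 min at room temperature.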

[2] = biological target: Cellular tumor antigen p53 (Homo sapiens) (UniProt P04637); assay: TOX21_p53_BLA_p2_ratio: Tox21 HCT-116 p53 Agonism Beta-lactamase Assay, Ratio, Phase 2 (AID 2283592)
Chain of Cellular tumor antigen p53 (Homo sapiens) (P04637 whole entry, looked up): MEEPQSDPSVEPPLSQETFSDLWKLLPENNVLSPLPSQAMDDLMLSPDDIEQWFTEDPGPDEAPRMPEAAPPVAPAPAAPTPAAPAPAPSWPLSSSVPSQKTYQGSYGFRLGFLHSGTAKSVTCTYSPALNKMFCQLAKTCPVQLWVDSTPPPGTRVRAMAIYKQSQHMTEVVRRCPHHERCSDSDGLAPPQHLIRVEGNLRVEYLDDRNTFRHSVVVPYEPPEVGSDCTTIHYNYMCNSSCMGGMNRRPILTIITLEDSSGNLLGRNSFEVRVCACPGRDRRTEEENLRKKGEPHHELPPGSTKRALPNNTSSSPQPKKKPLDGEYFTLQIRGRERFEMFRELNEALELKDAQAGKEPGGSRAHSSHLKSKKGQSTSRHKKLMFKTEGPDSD
Procedure, shortened: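 An inducible beta-lactamase reporter in HCT116 cells signals p53 pathway activation. After 16 h chemical exposure at 37C, cells load CCF4-AM substrate for 2 h at room temperature; activity is the cleaved/uncleaved emission ratio relative to DMSO.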

[3] = TOX21_p53_BLA_p3_viability: Viability Assessment in the Tox21 HCT-116 p53 Agonism Beta-lactamase Assay, Phase 3 (AID 2283593);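 also: cells exposed to compound for 16 h before reading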
Procedure, shortened: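 HCT-116 cells (4000/well) rested 5 h at 37C, then got DMSO compounds by pin tool (217-fold dilution) for 16 h at 37C, 5% CO2. After the bla read, CellTiter-Glo was added and luminescence read at 30 min, room temperature.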

[4] = biological target: Cellular tumor antigen p53 (Homo sapiens) (UniProt P04637); assay: TOX21_p53_BLA_p3_ratio: Tox21 HCT-116 p53 Agonism Beta-lactamase Assay, Ratio, Phase 3 (AID 2283596)
Procedure, shortened: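 HCT116 p53-bla cells (4000/well) given compound in DMSO (217-fold dilution) after 5 h, incubated 16 h at 37C. CCF4-AM substrate 2 h at room temperature; 460/530 nm emission ratio, gain fitted against DMSO.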

[5] = TOX21_p53_BLA_p5_viability: Viability Assessment in the Tox21 HCT-116 p53 Agonism Beta-lactamase Assay, Phase 5 (AID 2283600)
Procedure, shortened: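 Counter-readout for cytotoxicity: ATP-dependent luminescence from CellTiter-Glo, read in the beta-lactamase wells after 30 min at RT, following a 16 h compound exposure at 37C.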

[6] = biological target: Cellular tumor antigen p53 (Homo sapiens) (UniProt P04637); assay: TOX21_p53_BLA_p5_ratio: Tox21 HCT-116 p53 Agonism Beta-lactamase Assay, Ratio, Phase 5 (AID 2283599)
Procedure, shortened: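 HCT-116 cells carrying a p53-inducible beta-lactamase reporter were seeded at 4000 cells/well and dosed after 5 h with compound in DMSO (217-fold dilution). After 16 h at 37C, CCF4-AM substrate was added for 2 h, and the 460/530 nm emission ratio was scored as gain-of-signal versus DMSO.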

[7] = biological target: Cellular tumor antigen p53 (Homo sapiens) (UniProt P04637); assay: TOX21_p53_BLA_p4_ratio: Tox21 HCT-116 p53 Agonism Beta-lactamase Assay, Ratio, Phase 4 (AID 2283601)
Procedure, shortened: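 HCT116 cells carrying an inducible beta-lactamase reporter were plated at 4000 cells/well, rested 5 h, then exposed to compounds in DMSO (217-fold dilution) for 16 h at 37C. CCF4-AM substrate was loaded 2 h at room temperature; 460/530 nm emission ratio scored gain-of-signal versus DMSO.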

| Compound | outcome [1] | outcome [2] | outcome [3] | outcome [4] | outcome [5] | AC50 [2] | AC50 [4] | AC50 [6] | AC50 [7] | AC50 [1] | AC50 [3] | AC50 [5] |
| --- | --- | --- | --- | --- | --- | --- | --- | --- | --- | --- | --- | --- |
| CC(C)(O)C(Cl)(Cl)Cl | inactive | inactive | inactive | inactive | inactive | – | – | – | – | – | – | – |
| C[C@]12CC[C@@H]3c4ccc(OC(=O)N(CCCl)CCCl)cc4CC[C@H]3[C@@H]1CC[C@@H]2O | inactive | – | inactive | – | – | 24.6 µM (active) | 29 µM (active) | 25.2 µM (active) | 31.9 µM (active) | – | – | – |
| CCCCCc1cc(O)c2c(c1)OC(C)(C)[C@@H]1CCC(C)=C[C@@H]21 | – | – | – | – | – | 41.7 µM (active) | 40.4 µM (active) | 43.1 µM (active) | 40 µM (active) | 24.4 µM (active) | 23.4 µM (active) | 32.8 µM (active) |
